{
  "source": "PubChem BioAssay (NCATS)",
  "note": "Records with an inconclusive call do not appear. Values without a mark were called inactive. Active and inactive are the calls of the source. The call rests on the fitted dose curve.",
  "data": [
    {"target": "Peroxisome proliferator-activated receptor delta (Homo sapiens) (UniProt Q03181)", "sequence (Q03181 whole entry, looked up)": "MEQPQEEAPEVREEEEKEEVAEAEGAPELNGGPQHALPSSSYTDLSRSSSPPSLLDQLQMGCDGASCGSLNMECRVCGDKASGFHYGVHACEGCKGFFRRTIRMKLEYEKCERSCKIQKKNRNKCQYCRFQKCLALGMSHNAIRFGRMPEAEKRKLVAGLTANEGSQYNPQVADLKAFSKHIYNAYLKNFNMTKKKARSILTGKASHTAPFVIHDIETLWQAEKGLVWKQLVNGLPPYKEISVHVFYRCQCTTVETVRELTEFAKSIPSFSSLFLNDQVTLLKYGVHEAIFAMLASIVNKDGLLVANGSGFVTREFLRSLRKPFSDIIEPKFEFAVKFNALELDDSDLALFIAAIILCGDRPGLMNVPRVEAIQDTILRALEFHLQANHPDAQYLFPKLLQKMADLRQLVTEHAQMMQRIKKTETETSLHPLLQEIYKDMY", "assay": "qHTS assay for small molecule agonists of peroxisome proliferator-activated receptor delta signaling (AID 588534);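 further: 0% = DMSO basal wells and 100% = positive control agonist at 10 µM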", "conditions": "HEK293T PPARdelta-UAS-bla, beta-lactamase ratio, 18 h; series mostly up to 76.7 µM; activation: at the top concentration", "summary_of_the_method": "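Agonist-mode beta-lactamase reporter readout (CCF4 dye, 2 h at RT) after 18 h at 37 °C exposure to a titration; Hill-equation fitting gave EC50 and maximal response.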", "units": {"activation": "%"}, "values": [
      {"smiles": "COc1ccc(N)c(OC)c1", "activation": -5.72},
      {"smiles": "CCCCN(CCCC)CCCC", "activation": -2.53},
      {"smiles": "CCCCCCCCCCCCCCCCCC#N", "activation": 5.39},
      {"smiles": "O=C(Cl)c1cccc(C(=O)Cl)c1", "activation": 5.99},
      {"smiles": "CCCCCCCC/C=C\\CCCCCCCCO", "activation": -1.04},
      {"smiles": "CC(C)(C)OCC1CO1", "note": "(stereo not given)", "activation": 11.4},
      {"smiles": "CCOc1ccc(NC(C)=O)cc1N", "activation": -6.06},
      {"smiles": "Cc1cccc(C)c1O", "activation": 2.41},
      {"smiles": "CCCCOCCOCCOC(C)=O", "activation": -2.3},
      {"smiles": "CC(C)=CCC[C@@H](C)[C@H]1CC[C@@]2(C)C3=C(CC[C@]12C)[C@@]1(C)CC[C@H](O)C(C)(C)[C@@H]1CC3", "activation": 0.221},
      {"smiles": "c1ccc(Nc2ccccc2)cc1", "outcome": "inactive"},
      {"smiles": "NC(=O)c1ccccc1[N+](=O)[O-]", "activation": 9.96},
      {"smiles": "Nc1cnn([C@@H]2O[C@H](CO)[C@@H](O)[C@H]2O)c(=O)n1", "activation": -5.23},
      {"smiles": "CC(=O)c1nccs1", "activation": 4.29},
      {"smiles": "N[C@@H]1[C@@H](O)[C@H](O)[C@@H](CO)O[C@H]1O", "activation": -0.472},
      {"smiles": "CCCCCCCCCCCCCO", "activation": -5.16},
      {"smiles": "CC1(N)CCC(C(C)(C)N)CC1", "note": "(stereo not given)", "activation": 0.268},
      {"smiles": "CC(=O)c1ccccc1[N+](=O)[O-]", "activation": 10.3},
      {"smiles": "CC1(C)C(=O)N(Br)C(=O)N1Cl", "activation": 1.91},
      {"smiles": "C=CCOc1nc(OCC=C)nc(OCC=C)n1", "activation": -1.13},
      {"smiles": "COC(=O)CSc1cc(N=c2sc(=O)n3n2CCCC3)c(F)cc1Cl", "activation": -5.98},
      {"smiles": "CC(C)=CCC/C(C)=C/C=O", "outcome": "inactive"},
      {"smiles": "ClCCCl", "outcome": "inactive"},
      {"smiles": "OC1CCCCC1", "activation": 6.65},
      {"smiles": "ICCc1ccccc1", "activation": 2.06},
      {"smiles": "CC(C)C(=O)OC(=O)C(C)C", "activation": 0.312},
      {"smiles": "C=CCOC(=O)COCCC(C)C", "activation": -1.15},
      {"smiles": "O=[N+]([O-])c1ccccc1CCO", "activation": -2.16},
      {"smiles": "Cc1ccc([N+](=O)[O-])c(N)c1", "activation": 10.7},
      {"smiles": "CC(C)Cc1c(C(=O)O)c(C(F)F)nc(C(F)(F)F)c1C1=NCCS1", "activation": -2.75},
      {"smiles": "C=C(C)C(=O)OCCCCCC", "activation": -3.42},
      {"smiles": "NC(=O)Nc1nc2ccccc2[nH]1", "activation": 2.79},
      {"smiles": "C=CC(=O)NC(C)(C)CS(=O)(=O)O", "activation": -4.31},
      {"smiles": "Cc1ccc(Br)cc1", "activation": 0.0493},
      {"smiles": "COC(=O)c1ccccc1C(=O)O", "activation": -3.32},
      {"smiles": "BrC1CCC(Br)C(Br)CCC(Br)C(Br)CCC1Br", "note": "(stereo not given)", "activation": 1.74},
      {"smiles": "COC(=O)c1cccc(C(=O)OC)c1", "activation": 1.38},
      {"smiles": "OC1CCCCCCCCCCC1", "activation": 1.76},
      {"smiles": "O=C(Cl)c1cc(Cl)cc(Cl)c1", "activation": -1.18},
      {"smiles": "CC(C)CCC[C@@H](C)[C@H]1CC[C@H]2[C@@H]3CC=C4C[C@@H](O)CC[C@]4(C)[C@H]3CC[C@]12C", "activation": -6.63}
    ]}
  ]
}
